Compounds with a hit are over-represented: about 31% of the library has one in this group of screens.
CYP2C9 inhib – blockers of cytochrome P450 2C9 activity – biochemical, luminescence, ADME assay, primary screen; P11712; CYP2C9 Supersomes, luciferin-H conversion; inhibition, % at 5 µM; actives 20% (n = 96,000);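 active = blocking of liver enzyme CYP2C9 beyond about 50% at 5 µM, limit read from the data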
CYP2C19 inh – blockers of cytochrome P450 2C19 activity – biochemical, luminescence, ADME assay, primary screen; P33261; CYP2C19 Supersomes, luciferin-H EGE luminescence, 30 min; inhibition, % at 5 µM; actives 21% (n = 96,000); AID 778, 2007;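 active = CYP2C19 inhibition above a set limit at 5 µM in the primary screen, cut at about 50% in these data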;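 note: plate controls were negative control wells for no effect and 2.5 mM tranylcypromine positive control for full effect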
Target sequence (P33261 whole entry, looked up): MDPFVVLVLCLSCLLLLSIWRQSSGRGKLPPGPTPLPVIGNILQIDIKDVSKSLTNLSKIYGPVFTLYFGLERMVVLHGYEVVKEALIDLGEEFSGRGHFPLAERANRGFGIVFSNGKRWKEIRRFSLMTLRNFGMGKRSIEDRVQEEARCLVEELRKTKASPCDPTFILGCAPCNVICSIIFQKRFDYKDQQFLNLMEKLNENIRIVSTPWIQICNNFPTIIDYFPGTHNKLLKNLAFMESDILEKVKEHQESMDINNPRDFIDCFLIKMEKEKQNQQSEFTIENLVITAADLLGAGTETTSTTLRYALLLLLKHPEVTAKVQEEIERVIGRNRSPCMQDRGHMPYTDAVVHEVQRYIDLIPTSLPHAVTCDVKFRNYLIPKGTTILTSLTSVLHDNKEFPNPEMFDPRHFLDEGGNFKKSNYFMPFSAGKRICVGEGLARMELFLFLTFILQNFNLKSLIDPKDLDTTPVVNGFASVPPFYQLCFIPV
CYP2C19 act – human CYP2C19 activators, primary screen, biochemical, luminescence; Cytochrome P450 2C19 (Homo sapiens), P33261; recombinant CYP2C19, luciferin-H EGE luminescence; hits give high values; 0 = fully inhibited enzyme, 1 = untreated enzyme; activation factor at 5 µM; 96,000 tested, under 10 active;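 active = activation factor of at least 2 at 5 µM in the primary screen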;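 note: 0 = wells with 2.5 mM tranylcypromine and 1 = vehicle-only wells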
CYP2C9 activ – human CYP2C9 activators, primary screen, biochemical, luminescence; activation factor at 5 µM; actives 1.4% (n = 96,000); recombinant CYP2C9, luciferin-H conversion; hits give high values; factor 1 = untreated enzyme, 0 = blocked;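 active = activation factor of 2 or more for CYP2C9 at a 5 µM dose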;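 note: 0 = sulfaphenazole-blocked wells and 1 = vehicle-only wells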
Starred values were filed as active, the others as inactive.

SMILES	CYP2C9 inhib	CYP2C19 inh	CYP2C19 act	CYP2C9 activ
CCOc1ccccc1N/C(=C(/C(Cl)=C(Cl)Cl)[N+](=O)[O-])n1cncn1	19.7	4.2	1	0.8
CCCCN1CN(S(=O)(=O)c2cccs2)c2nc3ccccc3nc21	-1.7	1.9	1	1
C/C(N)=C(/C#N)C(=O)CSc1nnc(Nc2cccc(C)c2C)s1	66.1*	66.1*	0.3	0.3
CCN=C1SC(CC(=O)Nc2ccccc2OCC)C(=O)N1CC (stereo not drawn)	-36.2	75.7*	0.2	1.4
CCN=C1SC(C(N)=O)CC(=O)N1CC (stereo not drawn)	-2.6	-5.8	1.1	1
CC(NC(=O)c1ccnc(C(C)(C)C)c1)c1ccccc1 (stereo not drawn)	55.3*	55.6*	0.4	0.4
CSCCC(C(=O)O)N1C(=O)c2ccc(C(=O)O)cc2C1=O (stereo not drawn)	-6.2	87.1*	0.1	1.1
Cc1cc(C)n(-c2ccc(C(=O)Nc3ccc4c(c3)OCCO4)cc2)n1	22.2	50.0*	0.5	0.8
COC(=O)c1ccccc1NC1OC(=O)c2ccccc21 (stereo not drawn)	5.7	6.1	0.9	0.9
Cc1nc2cc(-c3ccccc3)nn2c(C)c1CCC(=O)NCc1ccco1	52.0*	55.6*	0.4	0.5
CCNc1nc(NCC)nc(C(=O)OCCO)n1	-10.1	8.5	0.9	1.1
C/C=C/c1ccc(Oc2nnnn2-c2ccc(C(N)=O)cc2)c(OC)c1	40.4	34.9	0.7	0.6
O=C(CSc1nc2ccccc2c(=O)n1CCCC(=O)N1CCCC1)NCc1ccco1	43.3	64.6*	0.4	0.6
COc1ccc(S(=O)(=O)N(CCc2ccccc2)CC(=O)NCCCO)cc1	-17.2	51.1*	0.5	1.2
CC(C(=O)N1CC2(C)CC1CC(C)(C)C2)N1C(=O)c2ccccc2C1=O (stereo not drawn)	-0.7	12.6	0.9	1
Cc1ccc(NC(=O)CS(=O)CC(=O)NCCCc2ccccc2)cc1Cl (stereo not drawn)	34.8	2.9	1	0.7
CCC(=O)N1CCN(c2nc(-c3ccccc3)c3c(c2C#N)CCCC3)CC1	69.3*	83.1*	0.2	0.3
CCCCN(CC)CCCNC(=O)Cn1nc(Cc2ccncc2)c2ccccc2c1=O	34.5	11.1	0.9	0.7
O=C(CCS(=O)(=O)Cc1ccc(Cl)cc1)NCCCN1CCN(c2ccccc2F)CC1	17.1	22.0	0.8	0.8
COc1cccc(NC(=O)CCCn2c(=O)[nH]c3ccccc3c2=O)c1	72.2*	25.0	0.8	0.3
COc1ccc(S(=O)(=O)N2CCCC(C(=O)N3CCOCC3)C2)cc1C (stereo not drawn)	-116.3	35.7	0.6	2.2*
O=C1C2C3C=CC(CC3)C2C(=O)N1/N=C/c1ccc(O)cc1 (stereo not drawn)	-95.9	27.8	0.7	2*
Clc1ccc(N2CCN(c3cnc4ccccc4n3)CC2)cc1	8.6	2.1	1	0.9
O=C(O)C1CCCN1S(=O)(=O)c1cccs1 (stereo not drawn)	10.0	31.9	0.7	0.9
COC(=O)c1ccccc1Nc1ccccc1	1.6	-9.1	1.1	1
SMILES	CYP2C9 inhib	CYP2C19 inh	CYP2C19 act	CYP2C9 activ
CC(Oc1ccccc1)C(=O)N1CCCc2ccccc21 (stereo not drawn)	55.5*	90.8*	0.1	0.4
COc1ccc2c(C)cc(=O)oc2c1C	-125.9	30.1	0.7	2.3*
COc1ccc(CCN2C(=O)C3C4CC(C5C(C(=O)N/N=C\c6ccc(Cl)cc6)=NOC45)C3C2=O)cc1OC (stereo not drawn)	49.3	19.9	0.8	0.5
CC(C)(C)NCc1cccn1-c1sc2c(c1C#N)CCCC2	-2.2	22.9	0.8	1
CCOC(=O)CN1C(=O)C(=O)c2cccc(C)c21	31.6	2.5	1	0.7
COc1cc(C(C)=O)ccc1OCC(=O)c1cc(C)n(C2CC2)c1C	-31.5	58.0*	0.4	1.3
COc1ccc(NC(=O)CSc2nnc(C)n2Cc2ccccc2)cc1	8.2	30.5	0.7	0.9
CN(C)c1nc(N2CCN(c3ccccc3)CC2)c(C#N)c(=O)o1	-93.8	97.1*	0	1.9
O=C(CCn1c(=O)c2ccccc2n(Cc2cccnc2)c1=O)NCc1ccc2c(c1)OCO2	69.4*	77.0*	0.2	0.3
CCC(=O)Nc1cccc(NC(=S)NC(=O)c2ccccc2Cl)c1	-154.4	28.1	0.7	2.5*
COCCn1cnnc1SCC(=O)c1ccc(S(=O)(=O)N2CCCC2)cc1	48.6	56.9*	0.4	0.5
COc1ccc(S(=O)(=O)N(C)c2c(C)n(C)n(-c3ccccc3)c2=O)cc1OC	0.2	71.3*	0.3	1
CS(=O)(=O)C1=C(O)C(=O)N(c2ccccc2)C1c1ccccc1 (stereo not drawn)	12.0	50.7*	0.5	0.9
CCOc1ccccc1NC=C1C(=O)OC2(CCCCC2)OC1=O	-163.1	13.3	0.9	2.6*
O=C(CSc1nnc(-c2ccco2)n1-c1ccccc1)N1CCOCC1	-14.2	-7.0	1.1	1.1
CCOC(=O)c1cc(OC(=O)c2ccccc2OC)n(-c2ccccc2)n1	33.3	31.0	0.7	0.7
O=c1[nH]c2ccsc2c(=O)n1-c1ccc(F)c(Cl)c1	25.3	30.0	0.7	0.7
COCc1nnc(NC(=O)CSc2ccccc2)s1	39.6	67.3*	0.3	0.6
O=S(=O)(c1ccc(Cl)cc1)N1CCSC1c1ccco1 (stereo not drawn)	50.9*	98.0*	0	0.5
O=C(CCC1CCCCC1)N1CCN(Cc2ccc3c(c2)OCO3)CC1	86.8*	91.4*	0.1	0.1
CCn1c2ccccc2c2cc(NC(=O)N3CCOCC3)ccc21	-43.1	51.7*	0.5	1.4
COc1ccc(CCNC(=O)c2ccc(N3CCCC3=O)cc2)cc1OC	7.7	13.2	0.9	0.9
CC(C)n1nnnc1-c1cc(Cl)cc(Cl)c1	3.1	3.6	1	1
CN1CCN(C(=O)c2ccccc2-c2nc(-c3ccc(Cl)cc3)no2)CC1	55.6*	27.1	0.7	0.4
Cc1cc(C(=O)OC(C)C(=O)Nc2nc(-c3ccccc3)cs2)c(C)o1 (stereo not drawn)	96.2*	89.4*	0.1	0
SMILES	CYP2C9 inhib	CYP2C19 inh	CYP2C19 act	CYP2C9 activ
O=C(CSc1ncn(-c2ccccc2)n1)Nc1nc2ccccc2s1	64.6*	64.9*	0.4	0.4
Cc1oc2c(C)c3oc(=O)c4c(c3cc2c1C)CCCC4	50.5*	95.9*	0	0.5
Cc1nc(=O)c(-c2ccccc2)c(C)n1-c1ccccc1C(=O)O	-53.3	48.2	0.5	1.5
Fc1ccccc1COc1ccc(-c2nnn(Cc3ccccc3F)n2)cc1	18.9	-6.5	1.1	0.8
Cc1cccc(C(=O)Nc2sc(C(=O)N3CCCC3)c(C)c2C#N)c1	33.5	1.6	1	0.7
CCOC(=O)c1c(-c2ccc(C)o2)csc1NC(=S)NC(=O)N(C)C	52.8*	18.0	0.8	0.5
CCNC(=O)C1CC(=O)N(Cc2ccc(F)cc2)C(=Nc2ccc(OC)cc2)S1 (stereo not drawn)	-55.5	54.9*	0.5	1.6
CCOC(=O)N1CCN(C(=O)C2CCCN(S(=O)(=O)c3ccc(C)cc3)C2)CC1 (stereo not drawn)	-56.6	53.4*	0.5	1.6
